The source made the active and inactive calls. Unless noted, no rule for the calls is given here.
Assays:
[1] = blood-stage malaria parasite viability loss – strain 3D7, DAPI fluorescence, 100 nL, primary screen (AID 1184);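 also: parasites grown inside human red blood cells in medium with human serum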; conditions: P. falciparum 3D7 growth, 3 d, higher = more signal
[2] = biological target: Homeobox protein Hox-A13 (Mus musculus) (UniProt Q62424); test: disruptors of Hoxa13 oligonucleotide interaction – biochemical, fluorescence polarization, labeled oligonucleotide, primary screen (AID 1185); conditions: Hoxa13:DNA binding, 15 min, higher = more signal, called active from +8 up or from −8 down
[3] = blockers of DNA damage checkpoint Chk1 activation – imaging, HeLa, hydroxyurea, phospho-Chk1 antibody, percent positive cells, primary screen (AID 1186); conditions: hydroxyurea-induced phospho-Chk1 immunofluorescence imaging, higher = more signal
[4] = blockers of DNA damage checkpoint Chk1 activation – imaging, HeLa, hydroxyurea, phospho-Chk1 nuclear intensity, primary screen (AID 1187); conditions: hydroxyurea-induced phospho-Chk1 immunofluorescence imaging, higher = more signal; also: test concentration not given here

Sequence of Homeobox protein Hox-A13 (Mus musculus) (Q62424 whole entry, looked up): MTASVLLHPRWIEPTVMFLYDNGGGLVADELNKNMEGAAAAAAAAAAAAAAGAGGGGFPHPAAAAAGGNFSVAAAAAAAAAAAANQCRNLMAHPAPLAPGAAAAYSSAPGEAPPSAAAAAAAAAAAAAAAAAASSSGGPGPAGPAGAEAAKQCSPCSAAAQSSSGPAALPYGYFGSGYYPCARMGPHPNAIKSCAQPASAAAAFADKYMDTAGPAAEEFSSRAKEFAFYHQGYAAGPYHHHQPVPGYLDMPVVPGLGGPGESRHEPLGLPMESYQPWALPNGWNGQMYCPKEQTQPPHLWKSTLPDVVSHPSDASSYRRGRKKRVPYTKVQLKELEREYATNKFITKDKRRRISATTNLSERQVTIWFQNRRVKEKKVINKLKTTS

## C=C(CCCC)/C(=C/C[C@@H](OC(=O)c1ccncc1)c1ccc(OCCO)cc1)c1cnc2ccccc2c1
[1]
  z-score: -2.84
[2]
  z-score: -2.35 (inactive)
[3]
  z-score: -0.191 (inactive)
[4]
  z-score: -0.181 (inactive)

## CCN(CC)c1ccc(N2CC=CC34O[C@@H]5C=CCOC(=O)[C@@H]5[C@H]3C(=O)N(C(C)CO)[C@@H]4C2=O)cc1 (stereo partly specified)
[1]
  z-score: 0.339
[2]
  z-score: -3.29 (inactive)
[3]
  z-score: 0.36 (inactive)
[4]
  z-score: 0.325 (inactive)

## COCCOC(=O)N1C(=O)[C@@]2(c3cc(C#CCCO)ccc31)[C@H](c1ccccc1OCCO)N1[C@H](c3ccccc3)[C@H](c3ccccc3)OC(=O)[C@H]1[C@@H]2C(=O)NC[C@H](O)c1ccccc1
[1]
  z-score: -2.08
[2]
  z-score: -0.117 (inactive)
[3]
  z-score: -0.29 (inactive)
[4]
  z-score: -0.429 (inactive)

## CC(C)[C@@H](C(=O)O)n1cc(-c2ccccn2)nn1
[1]
  z-score: -0.461
[2]
  z-score: -1.37 (inactive)
[3]
  z-score: -0.0368 (inactive)
[4]
  z-score: -0.0613 (inactive)

## COC(=O)C1=CC(c2ccc(CO)cc2)=CC(C2CC2)N(C)C=C1C(=O)OC (stereo unspecified)
[1]
  z-score: -0.591
[2]
  z-score: -8.22 (active)
[3]
  z-score: -0.516 (inactive)
[4]
  z-score: -0.732 (inactive)

## O=C1c2ccccc2[C@](Cc2ccccc2I)(C(=O)O)[C@H](c2ccc(CO)cc2)N1Cc1ccccc1Cl
[1]
  z-score: 0.303
[2]
  z-score: -4.18 (inactive)
[3]
  z-score: -0.679 (inactive)
[4]
  z-score: -0.559 (inactive)

## CO[C@H]1O[C@H](CO)[C@@H](OC(=O)CCc2ccccc2)[C@@H]2OC(=O)[C@H](Cc3ccccc3)C/C=C/C[C@@H](Cc3ccccc3)C(=O)O[C@@H]12
[1]
  z-score: -1.58
[2]
  z-score: -2.71 (inactive)
[3]
  z-score: -0.527 (inactive)
[4]
  z-score: -0.474 (inactive)

## COc1ccc([Si](C)(C)[C@H]2[C@H](CC(=O)N3Cc4ccccc4C[C@H]3CO)O[C@@]3(C(=O)N(Cc4cccc(N5C(=O)COc6ccccc65)c4)c4ccccc43)[C@@H]2C)cc1
[1]
  z-score: -2.22
[2]
  z-score: -1.82 (inactive)
[3]
  z-score: -0.558 (inactive)
[4]
  z-score: -0.221 (inactive)

## CC(C)C[C@@H]1NC(=O)[C@H]2C[C@@H](C(=O)NCCCC[N+](C)(C)C)[C@@H](c3cccc(OCCO)c3)N2C1=O
[1]
  z-score: 1
[2]
  z-score: -2.24 (inactive)
[3]
  z-score: 0.656 (inactive)
[4]
  z-score: 0.824 (inactive)

## O=C1c2ccccc2C(=O)c2cc([C@H]3Oc4ccccc4S(=O)(=O)N4CCC[C@@H]34)ccc21
[1]
  z-score: -1.27
[2]
  z-score: -3.19 (inactive)
[3]
  z-score: -0.4 (inactive)
[4]
  z-score: -0.252 (inactive)

## CCOC(=O)C[C@H]1[C@H](OC(=O)c2ccc(C(=O)c3ccccc3)cc2)[C@@H](NC(=O)Cc2ccc(OC)cc2)c2cc(OCCCO)ccc2N1C(=O)Cc1ccc(OC)cc1
[1]
  z-score: -0.283
[2]
  z-score: -2.01 (inactive)
[3]
  z-score: 0.0944 (inactive)
[4]
  z-score: 0.0944 (inactive)

## COCCOC(=O)N1C(=O)[C@@]2(c3cc(C#CCNC(N)=O)ccc31)[C@H](C(=O)NC[C@H](O)c1ccccc1)[C@H]1C(=O)O[C@H](c3ccccc3)[C@H](c3ccccc3)N1[C@@H]2c1ccc(O)cc1
[1]
  z-score: 0.418
[2]
  z-score: -2.4 (inactive)
[3]
  z-score: -0.134 (inactive)
[4]
  z-score: -0.595 (inactive)

## C/C=C/[C@@H](CCn1cc(CCO[Si](C(C)C)(C(C)C)C(C)C)nn1)[Si](C)(C)c1ccc(OC)cc1
[1]
  z-score: -0.84
[2]
  z-score: -5.56 (inactive)
[3]
  z-score: -0.233 (inactive)
[4]
  z-score: 0.122 (inactive)

## COCCCNC(=O)[C@@]1(C)c2ccccc2C(=O)N(Cc2cc(F)cc(C(F)(F)F)c2)[C@H]1c1ccc(CO)cc1
[1]
  z-score: -0.753
[2]
  z-score: -2.01 (inactive)
[3]
  z-score: -0.1 (inactive)
[4]
  z-score: 0.802 (inactive)

## C=CCN1C(=O)[C@@]2(O[C@@H](CCn3cc(CCO)nn3)[C@H]([Si](C)(C)c3ccc(OC)cc3)[C@H]2C)c2cc(NC(=O)c3ccc(OC)cc3)ccc21
[1]
  z-score: -2.65
[2]
  z-score: -4.19 (inactive)
[3]
  z-score: 1.09 (inactive)
[4]
  z-score: 1.28 (inactive)

## CCOC(=O)C[C@H]1[C@H](OC(=O)c2cc3ccccc3oc2=O)[C@@H](NC(=O)c2ccccc2)c2cc(OCCCO)ccc2N1C(=O)Cc1ccc(OC)cc1
[1]
  z-score: -2.11
[2]
  z-score: -0.814 (inactive)
[3]
  z-score: -0.35 (inactive)
[4]
  z-score: -0.0607 (inactive)

## COCCOC(=O)N1C(=O)[C@@]2(c3cc(C#CC4(O)CCCCCC4)ccc31)[C@H](C(=O)NC[C@H](O)c1ccccc1)[C@H]1C(=O)O[C@H](c3ccccc3)[C@H](c3ccccc3)N1[C@@H]2c1ccccc1OCCO
[1]
  z-score: -2.11
[2]
  z-score: -0.371 (inactive)
[3]
  z-score: 0.462 (inactive)
[4]
  z-score: 0.992 (inactive)

## C=C(CCCC)/C(=C/C[C@H](OC(=O)c1ccncc1)c1ccc(CO)o1)c1cnc2ccccc2c1
[1]
  z-score: -0.209
[2]
  z-score: -4.76 (inactive)
[3]
  z-score: -0.762 (inactive)
[4]
  z-score: -0.937 (inactive)

## O=c1n(-c2ccccc2)c(=O)n2n1CC(COc1ccccc1)=C1[C@@H](CCc3ccccc3)OB(O)C[C@@H]12
[1]
  z-score: -1.02
[2]
  z-score: -6.66 (inactive)
[3]
  z-score: -0.337 (inactive)
[4]
  z-score: -0.175 (inactive)

From PubChem BioAssay
